Only a selection was taken, and hits are over-represented in it overall.
Dicer processing – human Dicer pre-microRNA cleavage inhibition; Q9UPY3; cat-ELCCA pre-miR-21 Dicer processing, chemiluminescence; stronger effect = higher value; z-score at 25 µM; 47,000 tested, 6% active; AID 1347074; in the data active = z-score above about 3, passing the limit was not always enough;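 note: plate controls were vehicle for no effect and no enzyme for full effect; higher signal means more uncleaved substrate so more Dicer inhibition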
The depositor's hits bear a star.

SMILES	Dicer processing
C=CCc1c(O)ccc2c(C)cc(=O)oc12	0.42
C=CCOc1ccc(/C(O)=C2/C(=O)C(=O)N(CCCOC)C23C(=O)N(C)c2ccccc23)cc1 (configuration not stated)	3.56*
NC(CCc1ccccc1Cl)c1ccc2c(c1)OCCO2 (configuration not stated)	-0.9
CSCCC1Oc2ccc(Br)cc2C2CC(c3ccccc3O)=NN12 (configuration not stated)	11.3*
O=c1[nH]c2cc(Cl)c(Cl)cc2c(O)c1-c1ccccc1	0.07
O=C1C2C3c4ccccc4C(c4ccccc43)C2C(=O)N1c1ccncc1 (configuration not stated)	0.19
O=C(CSCCc1ccccn1)Nc1ccccc1Br	1.35
CC(C)OC(=O)CSc1nc2ccccc2[nH]1	-0.48
COc1ccc(N2C(=O)C3ON(c4ccccc4)C(c4cc(Br)ccc4O)C3C2=O)cc1 (configuration not stated)	2.48
CCOC(=O)CNC(=O)c1cc2cc(Br)ccc2o1	-1.43
COC(=O)c1cc(Cl)cc(Cl)c1	-0.99
COc1cc(CCC(C)NCc2ccccc2)ccc1O (configuration not stated)	-1.24
CS(=O)(=O)Nc1ccccc1Oc1ccc(Cl)cc1Cl	0.71
CN1C(=O)C(O)(CC(=O)c2ccc3c(c2)CCCC3)c2ccccc21 (configuration not stated)	3.3*
CC1=C(C(=O)Nc2ccccc2)C(c2ccco2)C(C#N)=C(SCC(=O)Nc2ccc(F)cc2)N1 (configuration not stated)	-1.15
COc1ccc(NS(=O)(=O)c2ccc(N)cc2)cc1	0.5
O=C(CSc1nc2cc(Cl)ccc2o1)c1ccc(F)cc1	-0.04
COC(=O)CSC1=C(C#N)C(=O)NC(c2ccco2)S1 (configuration not stated)	-1.26
CCn1c(SCC(=O)O)nc2ccccc21	3.11*
O=C(Nc1ccccc1)NC1CCS(=O)(=O)C1 (configuration not stated)	2.82
O=C(CSc1nc2ccccc2nc1N1CCOCC1)NCC1CCCO1 (configuration not stated)	3.05*
CC1(C)CC(=O)C(C(C2=C(O)CC(C)(C)CC2=O)c2ccc([N+](=O)[O-])s2)C(=O)C1 (configuration not stated)	-0.64
Cn1cnc(S(=O)(=O)Nc2ccc(N3CCCCC3)cc2)c1	-1.5
O=C(C1=C(O)C(=O)N(CCCn2ccnc2)C1c1cccnc1)c1cc2ccccc2o1 (configuration not stated)	-0.82
Cc1ccc(OC(C)CC(=O)O)c([N+](=O)[O-])c1 (configuration not stated)	3.11*
SMILES	Dicer processing
Cc1cccn2cc(-c3cccc(S(=O)(=O)N4CCOCC4)c3)nc12	0.78
COC(=O)C1=C(C)N=C2SC(C)C(=O)N2C1c1ccc(Cl)cc1 (configuration not stated)	1.96
CCOC(=O)c1c(C)c2c(=O)[nH]cnc2n1-c1ccccc1	-0.11
CCOc1cc(CNCCO)cc(Cl)c1OCc1cccs1	-0.58
COc1ccccc1Nc1nc(-c2c(-c3ccc(Cl)cc3Cl)noc2C)cs1	-0.17
CS/C(NCc1ccco1)=C(/C#N)S(=O)(=O)c1ccc(Cl)cc1	-1.1
COC(=O)c1c(C)oc(C)c1S(=O)(=O)N(C)C	-1.21
Cn1cc(Cl)c(C(=O)Nc2ccncc2)n1	0.83
CCCc1nccn1S(=O)(=O)c1cc(Cl)ccc1OC	-0.45
CSc1c(C#N)c(-c2cccs2)nn1C(=O)C(C)(C)C	-2.62
CC(C)(C)c1cnnn1-c1ccc(NC(=O)c2cccs2)cc1	1.47
CCN(CC)C(=O)c1sc2nc3c(cc2c1N)CCCCC3	0.28
CCSc1nnc2c(n1)OC(c1ccc(O)c(O)c1)Nc1ccccc1-2 (configuration not stated)	2.31
O=c1[nH]c2ccc(S(=O)(=O)NC3CCCCC3)cc2[nH]1	4.68*
CC(=O)c1csc(Nc2ccccc2Cl)n1	1.25
CCC(C)OC(=O)C(C)Oc1ccc2c(=O)c(-c3ccc(Cl)cc3)coc2c1 (configuration not stated)	-0.61
O=C1/C(=C/c2cccs2)COC/C1=C\c1cccs1	4.16*
CC(C)Oc1ccccc1C1Nc2ccccc2NC2=C1C(=O)CC(c1ccccc1)C2 (configuration not stated)	5.71*
O=C(O)CSc1nc2cccnc2s1	-0.54
CC1=CC(C)(C)N(C(=O)c2ccc(F)cc2)c2cc3c(cc21)OCO3	4.58*
O=C(O)CCCC(=O)N1CCc2c([nH]c3ccccc23)C1C(F)(F)F (configuration not stated)	-0.64
Cc1ccc(S(=O)(=O)Nc2ccc(-c3cn4cccc(C)c4n3)cc2)cc1C	8.64*
Cc1cccc(Cn2nc(C(C)(C)C)cc2-c2nnc(SCC(=O)Nc3ccccc3Cl)o2)c1	2.29
CC1(C)CCc2cc(CN3CCN(Cc4ccccc4)CC3)ccc2O1	2.07
COc1ccccc1OCc1nc2c3c4c(sc3ncn2n1)CCCCC4	-0.5
SMILES	Dicer processing
Cc1ccccc1CN1C(=O)C(O)(CC(=O)c2cccs2)c2cc(Cl)ccc21 (configuration not stated)	5.34*
Cc1cc(Cc2ccc(Cl)cc2)c(=O)[nH]n1	-0.59
CC(c1ccccc1)n1c(SCCS(=O)(=O)c2ccc(F)cc2)n[nH]c1=O (configuration not stated)	-0.26
CCOC(=O)Cn1c(C)nc2ccccc21	4.66*
CCn1cc(-c2ccc3ccccc3n2)c(=S)c2ccccc21	-0.83
O=C1c2cccnc2C(=O)N1c1ccc(Br)cc1OC(F)(F)F	2.02
O=C(c1sc2cc(Cl)ccc2c1Cl)N1CCCCC1	-0.54
CCOC(=O)C1CCN(c2sccc2[N+](=O)[O-])CC1	0.88
c1ccc(-n2cnc3cc(NCc4ccccn4)ccc32)cc1	2.56
CC(=O)Nc1cc(N2CCOCC2)c(F)cc1[N+](=O)[O-]	-1.27
Cc1ccc(CSc2nnc(/N=C/NO)s2)cc1	-2.28
CCOC(=O)c1c(NC(=O)CCC(=O)O)sc2c1CCCCC2	-0.71
COc1ccc(/C(O)=C2\C(=O)C(=O)N(CCN(C)C)C2c2ccc(C)cc2)cc1 (configuration not stated)	1.21
COc1cc2ncnc(NC(C)C)c2cc1OC	-0.54
Cn1cnc2c(nnn2Cc2ccc(Cl)cc2)c1=O	-1.94
CC1=C(C(=O)OCC2CCCO2)C(c2cccc(C)c2)C2=C(CC(C)(C)CC2=O)N1 (configuration not stated)	2.23
COc1nc2c(c(-c3ccc(C(F)(F)F)cc3)c1C#N)CCc1ccccc1-2	-1.77
Cc1ccc(C)c(NS(=O)(=O)c2ccc3c4c(cccc24)C(=O)N3)c1	2.56
FC(F)(F)c1c2c(nc3cc(-c4cccs4)nn13)-c1ccccc1C2	-0.63
CC1=C(C(=O)OCCc2ccccc2)C(c2cc3c(cc2Cl)OCO3)C2=C(CCCC2=O)N1 (configuration not stated)	0.48
COc1ccc(C2C(C#N)=C3N=C(N)c4ccccc4N3C3=C2C(=O)CC(C)(C)C3)cc1 (configuration not stated)	-1.23
Cc1cc2n(n1)C(c1cccc(O)c1)Nc1ccccc1-2 (configuration not stated)	0.25
Cc1cc(C(=O)N/N=C/c2ccccc2O)c2cc(Br)ccc2n1	5.59
